Test results as given in PMC5540273 (PLoS ONE, 2017).
Where “and” joins values, the source holds several entries; their conditions need not be identical. Equal values may be shown once. Read-outs that look alike come from different tables or passages of the source.

How the values were obtained:
Settings in all cases: concentration: 1 μM, replicates: in singlicate, n = 1
MKK7 = tested on: MKK7
MKNK1 = tested on: MKNK1
MKNK2 = tested on: MKNK2
MLCK = tested on: T1, MLCK
T1 construct: gene MYLK3

MLK1 = tested on: T2, MLK1
T2 construct: gene MAP3K9

MLK2 = tested on: MLK2
MLK3 = tested on: MLK3
MRCKA = tested on: MRCKA
MRCKB = tested on: T3, MRCKB
T3 construct: gene CDC42BPB

MST1R = tested on: MST1R
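Note: KINOMEscan kinase panel screen.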

| SMILES | %Inh (MKK7) [%] | %Inh (MKNK1) [%] | %Inh (MKNK2) [%] | %Inh (MLCK) [%] | %Inh (MLK1) [%] | %Inh (MLK2) [%] | %Inh (MLK3) [%] | %Inh (MRCKA) [%] | %Inh (MRCKB) [%] | %Inh (MST1R) [%] | %Inh (MKNK1; 1 µM) | %Inh (MKNK2; 1 µM) | %Inh (MLCK; 1 µM) | %Inh (MLK1; 1 µM) | %Inh (MLK2; 1 µM) | %Inh (MLK3; 1 µM) | %Inh (MRCKA; 1 µM) | %Inh (MRCKB; 1 µM) | %Inh (MST1R; 1 µM) | %Inh (MKK7; 1 µM) |
| --- | --- | --- | --- | --- | --- | --- | --- | --- | --- | --- | --- | --- | --- | --- | --- | --- | --- | --- | --- | --- |
| Cn1cc(-c2ccc3c(c2)CCN3C(=O)Cc2ccccc2Cl)c2c(N)ncnc21 [GSK2608885] | 0 | 7 | 0 | 22 | 32 | 0 | 45 | 84 | 92.2 | 100 | – | – | – | – | – | – | – | – | – | – |
| O=c1cc(N2CCOCC2)nc2n(Cc3cccc(F)c3)ccn12 [GSK2297430] | 0 | 0 | 10 | 0 | 2 | 0 | 28 | 0 | 0 | 8 | – | – | – | – | – | – | – | – | – | – |
| Cc1ccc(C(=O)NCC(N)=O)cc1-n1c(C)cc(OCc2ccc(F)cc2F)c(Br)c1=O | 0 | 0 | 0 | 0 | 25 | 19 | 22 | 3 | 12 | 29 | – | – | – | – | – | – | – | – | – | – |
| NCCNS(=O)(=O)c1ccc(-c2ccnc3[nH]ccc23)cc1 [GSK977617] | 0 | – | – | – | – | – | – | – | – | – | 35% and 28% | 97% and 94.8% | 88% and 77% | 21% and 2% | 21% and 18% | 22% and 0% | 44% and 0% | 80% and 62% | 21% and 16% | – |
| Cc1cccc(-c2nc(Nc3ccc4ncsc4c3)c3ccccc3n2)n1 [GW867588] | 0 | 16 | 0 | 0 | 7 | 20 | 1 | 2 | 33 | 0 | – | – | – | – | – | – | – | – | – | – |
| O=c1cc(N2CCOCC2)nc2n(Cc3cccc(Cl)c3Cl)c(C3CC3)nn12 [GSK2358994] | 0 | 0 | 0 | 0 | 0 | 0 | 14 | 0 | 0 | 14 | – | – | – | – | – | – | – | – | – | – |
| CCc1nc(-c2cccc(C)c2)c(-c2ccnc(NCc3ccccc3)c2)s1 | 0 | 1 | 0 | 0 | 0 | 0 | 0 | 0 | 0 | 8 | – | – | – | – | – | – | – | – | – | – |
| [2H]C([2H])(c1cccc(C(F)(F)F)c1C)n1ccn2c(=O)nc(N3CCOCC3)cc12 [GSK2336394] | 14 | 3 | 6 | 3 | 0 | 0 | 21 | 23 | 0 | 33 | – | – | – | – | – | – | – | – | – | – |
| Cc1c(Cn2c(C)nn3c(=O)cc(N4CCOC(C)C4)nc23)cccc1C(F)(F)F (stereo not drawn) [GSK2344444] | 0 | 0 | 7 | 2 | 0 | 0 | 13 | 0 | 0 | 28 | – | – | – | – | – | – | – | – | – | – |
| O=C1NC(=O)C(N2CCc3ccccc32)=C1c1cccc(Cl)c1 [SB-408010] | 0 | 18 | 46 | 0 | 0 | 0 | 0 | 0 | 15 | 5 | – | – | – | – | – | – | – | – | – | – |
| COc1ccc(S(=O)(=O)NC2CCN(c3cc(C)nc(Nc4cccc(C#N)c4)n3)CC2)cc1.O=C(O)C(F)(F)F [GSK1653539] | 0 | 0 | 20 | 0 | 0 | 0 | 27 | 0 | 0 | 48 | – | – | – | – | – | – | – | – | – | – |
| O=C(NCCNc1ccnc(Nc2ccc(F)cc2)n1)Nc1ccccc1F [GSK1379880] | 0 | 0 | 5 | 0 | 0 | 0 | 0 | 21 | 3 | 50 | – | – | – | – | – | – | – | – | – | – |
| Cl.Cl.Cl.Fc1ccc(-c2ncn(C3CCNCC3)c2-c2ccnc(Nc3ccccc3)n2)cc1 [SB-238039] | – | 0 | – | 0 | 0 | – | 0 | – | – | – | – | 0% and 29% | – | – | 40% and 6% | – | 90.3% and 71% | 75% and 92.8% | 0% and 40% | 23% and 0% |
| COc1ccc(COc2cc(-n3cnc4ccccc43)sc2C(N)=O)cc1 [GSK1024304] | 0 | 13 | 1 | 0 | 0 | 0 | 4 | 0 | 0 | 25 | – | – | – | – | – | – | – | – | – | – |
| Cl.Oc1cccc(Nc2ccnc3cc(-c4ccncc4)ccc23)c1 [GW494601] | 0 | 0 | 21 | 0 | 0 | 0 | 1 | 1 | 0 | 36 | – | – | – | – | – | – | – | – | – | – |
| NS(=O)(=O)CCc1cccc(Nc2nccc(-c3c(-c4cccc(NC(=O)c5c(F)cccc5F)c4)nn4ccccc34)n2)c1 [GSK336735] | 100 | 0 | 0 | 20 | 0 | 3 | 43 | 92.2 | 96.2 | 62 | – | – | – | – | – | – | – | – | – | – |
| NS(=O)(=O)c1cccc(-c2ccc3ncc(N4CCOCC4)nc3c2)c1 [GSK1535721] | 16 | 0 | 0 | 2 | 0 | 27 | 1 | 0 | 2 | 26 | – | – | – | – | – | – | – | – | – | – |
| COc1ccc(Nc2nccc(N3CCC(NC(=O)Nc4cc(C)ccc4C)C3)n2)cc1 (stereo not drawn) [GSK1379741] | 28 | 0 | 5 | 11 | 0 | 0 | 0 | 24 | 0 | 55 | – | – | – | – | – | – | – | – | – | – |
| Cc1nnc(-c2ccc3ncc(-c4ccc(S(C)=O)cc4)n3c2)o1 (stereo not drawn) | 18 | 0 | 35 | 0 | 0 | 0 | 0 | 9 | 0 | 0 | – | – | – | – | – | – | – | – | – | – |
| Fc1ccc(-c2nn3c(OCC(F)(F)F)cccc3c2-c2ccncc2)cc1 [GW514784] | 0 | 0 | 0 | 0 | 0 | 0 | 0 | 24 | 32 | 13 | – | – | – | – | – | – | – | – | – | – |
| COc1ccc(Nc2nccc(N3CCC(NC(=O)Nc4cccc(C(C)=O)c4)C3)n2)cc1 (stereo not drawn) [GSK1379731] | 0 | 0 | 4 | 5 | 0 | 0 | 0 | 0 | 0 | 17 | – | – | – | – | – | – | – | – | – | – |
| COc1cc2c(cc1OCCN1CCN(C)CC1)ncc1c3ccc(C#N)cc3[nH]c21 | 0 | 99.4 | 99.7 | 98.8 | 0 | 0 | 20 | 10 | 0 | 7 | – | – | – | – | – | – | – | – | – | – |
| Cc1ccc(NC(=O)c2ccnc(N3CCN(C)CC3)c2)cc1-c1ccc(C(=O)NCC2CC2)cc1 [GW775604] | 0 | 2 | 0 | 16 | 0 | 21 | 0 | 0 | 0 | 0 | – | – | – | – | – | – | – | – | – | – |
| COc1cc2c(cc1OC[C@@H](O)CO)ncc1c3ccc(C#N)cc3[nH]c21 | 0 | 97.1 | 99.4 | 94.5 | 3 | 0 | 0 | 0 | 0 | 9 | – | – | – | – | – | – | – | – | – | – |
| CCn1cnc2c(N)ncnc21 [GW345098] | 0 | 0 | 0 | 1 | 6 | 12 | 4 | 0 | 2 | 0 | – | – | – | – | – | – | – | – | – | – |
| NS(=O)(=O)c1cccc(-c2ccc3nccc(-c4cccc(S(N)(=O)=O)c4)c3c2)c1 [GW867253] | 0 | 0 | 0 | 0 | 0 | 41 | 0 | 3 | 7 | 0 | – | – | – | – | – | – | – | – | – | – |
| O=C(NOCC1CC1)c1ccc(F)c(F)c1Nc1ccc(I)cc1Cl | 0 | 0 | 0 | 0 | 0 | 0 | 0 | 0 | 0 | 0 | – | – | – | – | – | – | – | – | – | – |
| O=C(NCCCN1CCOCC1)c1cccc(Nc2nccc(Nc3ccc(Oc4ccccc4)cc3)n2)c1 [GW663929] | 0 | 0 | 29 | 0 | 0 | 0 | 18 | 4 | 0 | 37 | – | – | – | – | – | – | – | – | – | – |
| O=C(NCCNc1ccnc(Nc2ccc(F)cc2)n1)c1cc2ccccc2s1 [GSK1379874] | 0 | 2 | 0 | 0 | 6 | 0 | 17 | 13 | 0 | 30 | – | – | – | – | – | – | – | – | – | – |
| NCC(NC(=O)c1cc(-c2cn[nH]c2)c(-c2ccnc3[nH]ccc23)s1)c1ccccc1.O=C(O)C(F)(F)F.O=C(O)C(F)(F)F (stereo not drawn) [GSK1325775] | 0 | 63 | 94.2 | 96.3 | 0 | 0 | 0 | 80 | 98.6 | 5 | – | – | – | – | – | – | – | – | – | – |
